# Experimental data taken from ChEMBL document CHEMBL3433997, “St. Jude Leishmania screening dataset” (2016).
# Tests used:
# Type in all cases: functional
# [1] = target: Solute carrier family 2, facilitated glucose transporter member 1 (Homo sapiens) (UniProt P11166); assay: ST_JUDE_LEISH: Cytotoxicity at 2uM final concentration against transgenic Leishmania Mexicana promastigotes LmGLUT1 that are glucose transport deficient and complemented with the human glucose transporter GLUT1. Activity is measured by DNA content using SYBR green in vitro
# [2] = target: Hexose transporter 1 (Plasmodium falciparum) (UniProt O97467); assay: ST_JUDE_LEISH: Cytotoxicity at 2uM final concentration against transgenic Leishmania Mexicana promastigotes LmPfHT that are glucose transport deficient and complemented with the Plasmodium falciparum hexose transporter. Activity is measured by DNA content using SYBR green in vitro
# [3] = target: Glucose transporter (Leishmania mexicana) (UniProt O61059); assay: ST_JUDE_LEISH: Cytotoxicity at 2uM final concentration against transgenic Leishmania Mexicana promastigotes LmGT2 that are glucose transport deficient and complemented with the L. Mexicana glucose transporter 2. Activity is measured by DNA content using SYBR green in vitro
# Sequence of Solute carrier family 2, facilitated glucose transporter member 1 (Homo sapiens) (P11166 whole entry): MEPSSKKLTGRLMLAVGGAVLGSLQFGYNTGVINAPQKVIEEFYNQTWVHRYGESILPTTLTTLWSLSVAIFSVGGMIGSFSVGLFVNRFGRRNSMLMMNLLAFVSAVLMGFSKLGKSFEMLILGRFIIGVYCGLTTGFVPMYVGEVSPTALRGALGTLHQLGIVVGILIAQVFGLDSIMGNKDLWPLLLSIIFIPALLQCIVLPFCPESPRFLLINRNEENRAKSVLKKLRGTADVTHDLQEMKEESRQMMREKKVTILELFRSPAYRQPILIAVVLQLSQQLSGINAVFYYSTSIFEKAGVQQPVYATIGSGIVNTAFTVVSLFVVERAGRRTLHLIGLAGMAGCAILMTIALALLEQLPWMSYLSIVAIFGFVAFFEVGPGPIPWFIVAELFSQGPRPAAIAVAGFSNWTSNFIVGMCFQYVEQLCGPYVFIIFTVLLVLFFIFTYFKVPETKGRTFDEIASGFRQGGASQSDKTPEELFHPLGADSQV
SMILES,inhibition [1],inhibition [2],inhibition [3]
N#Cc1cccc(NC(=O)Nc2ccc3c(c2)CN(Cc2c[nH]c4ncccc24)C3)c1,6.66%,7.47%,3.37%
O=C(c1ccccc1)N(Cc1ccccc1-c1ccc(CNCCc2ccccc2)cc1)C1CCN(Cc2ccccc2)CC1,12.2%,10.8%,14.7%
CCN(CC)CC(O)CNc1c2ccc([N+](=O)[O-])cc2nc2cc(OC)c(OC)cc12 (stereo unspecified),69%,71.7%,42%
CC(C)C(=O)ONC1=NC(C)(C)N(OCCCOc2cc(Cl)c(Cl)cc2Cl)C(NOC(=O)C(C)C)=N1,-0.37%,1.64%,-0.44%
CCN1CCC(N(Cc2ccc(-c3ccc(C(F)(F)F)cc3)cc2)C(=O)Cn2c(CCc3cccc(F)c3F)cc(=O)c3ccccc32)C1 (stereo unspecified),0.08%,1.38%,-0.49%
CC1CCCN(Cc2cc(Cl)cc(Cl)c2O)C1 (stereo unspecified),-1.08%,-0.95%,-1.76%
O=S(=O)(Nc1cccc(CCN2CCC(N3CCCCC3)CC2)c1)c1cccc2cccnc12,0.25%,0.35%,-2.07%
N#Cc1ccc(CN2CCC(Oc3ccc(NC(=O)c4ccco4)cc3Cl)CC2)cc1,0.38%,1.94%,7.81%
N#Cc1cccc(NC(=O)C2=C(CCc3ccc4c(c3)OCO4)NC(=O)NC2c2cccc(C#N)c2)c1 (stereo unspecified),-0.43%,0.52%,-0.7%
O=C(Nc1ccc(Cl)cc1)c1ccc(CN2CCCN(Cc3ccsc3)CC2)cc1,2.78%,1.42%,7.21%
O=C(Nc1ccc([N+](=O)[O-])cc1O)Nc1ccccc1Oc1ccccc1,-1.52%,-0.84%,-0.04%
CCc1cc2c(cc1CC)CC(NC[C@@H](O)c1ccc(O)c3[nH]c(=O)ccc13)C2,1.34%,1.76%,2.1%
